Shown are actives, neighbours in structure and some others; about 5% of the full set was active somewhere.
CHT allo act = human CHT allosteric activation; CHT-expressing cells, membrane potential dye, choline EC20; stronger effect = higher value; LV-AA mutant CHT in HEK293 cells; 310,000 compounds, 0.49% hits; Q9GZV3; B-score at 10 µM;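 active means initial fluorescence not abnormally high and integrated response B-score, plate-corrected, over 3 SD above library mean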
PREPL inhibitor = inhibitors of human prolyl oligopeptidase-like enzyme PREPL | recombinant PREPL, fluorescence polarization activity-based probe | 320,000 compounds, 0.68% hits | inhibition, % at 5.96 µM | Q4J6C6 | AID 2751; in the data active means inhibition above about 43%;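 further: 0% = enzyme with DMSO and 100% = wells lacking enzyme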
Target sequence (Q4J6C6 whole entry, looked up): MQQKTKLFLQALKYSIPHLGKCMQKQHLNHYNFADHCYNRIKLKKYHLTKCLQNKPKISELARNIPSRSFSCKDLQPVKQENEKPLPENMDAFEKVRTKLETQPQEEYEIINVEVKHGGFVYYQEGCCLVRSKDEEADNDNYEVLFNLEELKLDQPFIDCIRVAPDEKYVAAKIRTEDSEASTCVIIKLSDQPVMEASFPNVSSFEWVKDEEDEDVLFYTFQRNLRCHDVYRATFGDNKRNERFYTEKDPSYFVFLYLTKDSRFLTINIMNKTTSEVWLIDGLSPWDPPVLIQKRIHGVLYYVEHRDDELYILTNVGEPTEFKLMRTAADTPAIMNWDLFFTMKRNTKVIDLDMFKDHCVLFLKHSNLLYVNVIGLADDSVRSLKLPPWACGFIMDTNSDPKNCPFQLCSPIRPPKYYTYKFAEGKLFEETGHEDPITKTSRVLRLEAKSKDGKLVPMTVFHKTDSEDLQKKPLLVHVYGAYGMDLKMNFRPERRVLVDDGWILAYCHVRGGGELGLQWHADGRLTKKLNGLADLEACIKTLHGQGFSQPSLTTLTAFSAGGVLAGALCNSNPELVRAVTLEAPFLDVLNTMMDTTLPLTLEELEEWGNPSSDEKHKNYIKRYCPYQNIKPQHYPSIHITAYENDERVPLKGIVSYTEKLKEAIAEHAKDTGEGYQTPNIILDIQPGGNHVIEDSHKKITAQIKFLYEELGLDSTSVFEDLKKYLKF
CHT block = human CHT choline transport inhibition; Q9GZV3; CHT-expressing cells, membrane potential dye, choline response; stronger effect = lower value; B-score at 10 µM; 310,000 compounds, 0.86% hits;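 active means B-score over 3 SD under the library average, and starting fluorescence ratio not unusually high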;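 further: choline stimulus applied at its EC90 after an EC20 pre-addition; B-score computed on integrated fluorescence ratio after choline addition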
ALR H2O2 inh = blocks human ALR sulfhydryl oxidase activity | P55789 | purified ALR, DTT oxidation, H2O2 HRP-luminol luminescence | inhibition, % (concentration not given with the values) | 290,000 compounds, 3.8% hits | AID 485317;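 active means mean replicate inhibition above about 79%, with every replicate also reaching it, limit read from the data; inconclusive means only one of the two criteria met; inactive means mean below limit and not every replicate reaching it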
AI-2 QS modul = modulators of Vibrio harveyi AI-2 quorum sensing system. AID 2094. 300,000 compounds, 0.4% hits. Vibrio harveyi JMH597 AI-2 luminescence/OD600 ratio, 9 h; stronger effect = lower value; strain lacks LuxN and CqsS sensors; 0 = neutral-control median. activity change, % at 7.5 µM; in the data active means activity change below about -75%, passing the limit was not always enough; inconclusive means no clear call, values can overlap the other calls;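 further: luminescence divided by OD600 gain over 9 h not by final OD600 alone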
Starred values were filed as active, the others as inactive; i = inactive; ? = inconclusive; . = no result given.

SMILES	CHT allo act	PREPL inhibitor	CHT block	ALR H2O2 inh	AI-2 QS modul
Cc1cc(S(=O)(=O)N2CCCCC2)c(C)s1	i	17	i	-6	.
COc1ccccc1N1CCN(S(=O)(=O)c2cc(C)sc2C)CC1	i	20	i	.	12
Cc1cc(-c2n[nH]c(=S)n2CC(C)C)cs1	i	3	i	44	4
CC1=CC2=NC(=O)/C(=C\c3cc(C)n(-c4cccc(Cl)c4)c3C)C(=N)N2O1	i	-6	i	-3	22
COc1ccccc1OCCNC(=O)c1ccc2c(c1)CCC2	i	-9	i	.	34
Cn1c2c(c(=O)n(C)c1=O)[C@@]1(C(=O)Nc3ccccc31)C(C#N)=C(N)O2	i	-6	i	47	-92*
CCOc1cc(CNCCO)cc(Br)c1OCc1ccccc1	i	-24	i	-2	16
Nc1scn[n+]1Cc1cccc2cccnc12	i	-16	i	-22	6
CN(Cc1cccs1)C(=O)CCc1c[nH]c2ccccc12	i	-5	i	.	8
CC(=O)c1ccc(NC(=O)C(C)O/N=C(\N)c2ccccc2)cc1 (stereo not given)	.	6	.	.	.
COc1ccc(NC(=O)CSc2nc3[nH]c(=O)cc(O)c3s2)cc1OC	.	4	.	99*	.
Cc1cccc(N/N=C/c2ccc(O)c(O)c2O)c1	i	5	i	79*	58
COc1ccc(OC)c(C(=O)CN2CCN(S(=O)(=O)c3ccc(Br)cc3)CC2)c1	i	-4	-6.5*	-18	23
Cc1ccc(-n2ncc3c2CC(C)(C)CC3NC(=O)c2ccncc2)cc1 (stereo not given)	i	0	i	-4	7
CCOC(=O)C1=C(C)NC2=C(C(=O)CCC2)C1c1ccc(N(C)C)cc1 (stereo not given)	i	-2	i	74	9
C/C(CCc1ccc2c(c1)OCO2)=N\NC(=S)NC(C)C	i	-6	i	85*	41
COC(=O)c1c(C(=O)c2ccc(Br)cc2)n(C)c2ccccc12	.	8	.	.	.
Cc1ccc(CSc2nc3c(c(SCC(=O)O)n2)CCCC3)cc1	i	3	i	97*	12
COc1ccc2[nH]c(C)c(-c3csc(N)n3)c2c1	i	13	i	99*	14
CC1CCN(C(=O)C2CCN(c3ncnc4c3nc3n4CCCCC3)CC2)CC1	i	7	i	0	5
CCOc1ccc(OCCCC(=O)N(C)CC(=O)Nc2ccc(N3CCOCC3)cc2)cc1	i	2	i	5	3
CON(C)C(=O)C[C@@H]1C[C@H](OC(=O)c2ccc([N+](=O)[O-])cc2)CN1C(=O)OC(C)(C)C	.	6	.	-9	.
COc1ccc(Nc2cc(C)c3cc([N+](=O)[O-])ccc3n2)cc1	i	34	i	52	-7
COC(=O)c1[nH]c2ccc(C)cc2c1NC(=O)Nc1ccccc1OC	i	9	i	97*	0
Cc1[nH]c(=O)[nH]c(=S)c1C(=O)Nc1ccc(Cl)c(Cl)c1	i	8	i	-2	-2
SMILES	CHT allo act	PREPL inhibitor	CHT block	ALR H2O2 inh	AI-2 QS modul
Cc1ccc(S(=O)(=O)N/N=C/c2ccccc2O)cc1[N+](=O)[O-]	i	-6	i	96*	26
CC(C)(C)c1ccc(OCC(=O)Nc2ccncc2)c(Br)c1	i	12	i	.	19
Cc1ccc(CSc2nccc(-c3c(C)nc4ccccn34)n2)cc1	i	-43	i	-2	46
CS(=O)(=O)c1ccc2nc(NC(=O)CCC(=O)c3cccs3)sc2c1	i	7	i	-4	-96*
CN1CCN(C(c2ccc(C(F)(F)F)cc2)c2cc(Cl)c3cccnc3c2O)CC1 (stereo not given)	i	8	i	10	-85*
Nn1c(Cc2cccc3ccccc23)n[nH]c1=S	i	-1	i	64	2
O=C(c1ccccc1)N1CCN(C(=O)C2CC2)CC1	i	-2	i	-1	23
Cc1ccc2cc(CCl)c(Cl)nc2c1	i	-3	i	98*	12
O=C(Nc1ccc(Nc2ccccc2)cc1)c1ccc(Br)o1	i	22	i	99*	-92*
COc1cc(/C=C2\C(=O)NN(c3ccc(C)cc3)C2=O)cc([N+](=O)[O-])c1O	i	-3	i	99*	58
CCC(C)(O)c1[nH]c2ccc(C(F)(F)F)cc2c1C (stereo not given)	i	-2	i	-9	23
CCOC(=O)c1c(C)[nH]c(C(=O)C(C)OC(=O)c2ccc(NC(=O)CC#N)cc2)c1C (stereo not given)	.	-138	.	99*	.
CC1=NNC(=O)C1CC(=O)N/N=C/C(C)=C/c1ccccc1 (stereo not given)	i	-6	i	94*	3
Cc1ccc(Oc2ccc(S(=O)(=O)Nc3ccc(C(=O)O)cc3)cc2)cc1	.	1	.	98*	.
CCN(CCCNC(=O)C1CCCN(S(=O)(=O)c2cnc[nH]2)C1)c1ccccc1 (stereo not given)	i	-3	i	98*	16
CC(=O)Nc1ccc(Nc2nc3ccccc3nc2NS(=O)(=O)c2ccccc2)cc1	i	-2	i	98*	-8
N#CC1=C(N)C(C#N)(C#N)[C@H](c2ccoc2)[C@H]2CN(Cc3ccccc3)CC=C12	i	52*	i	-19	12
CCOc1ccc(Br)cc1C(=S)N1CCCC1	i	7	i	-3	2
O=C(NC1CCCC1)C(c1ccccc1F)N(C(=O)c1csnn1)c1ccccc1 (stereo not given)	.	.	.	.	10
COc1ccccc1-c1n[nH]c(=S)n1N	i	2	i	-3	2
Cc1cccc(-n2c(C)cc(/C=N/NC(=O)c3ccc(CN4CCOCC4)cc3)c2C)c1	i	11	i	99*	11
O=C(CN1CCCN(S(=O)(=O)c2ccc(Br)s2)CC1)Nc1ccc(Cl)cc1	i	-38	i	91*	29
Cc1ccccc1Nc1nnc(SCC2CCCCO2)s1 (stereo not given)	i	4	i	-5	13
O=C(c1ccco1)N1CCN=C1SCc1ccccc1Cl	i	-10	i	99*	11
CCOc1ccc(NC(c2ccccc2)P(=O)(OC)OC)cc1 (stereo not given)	i	6	i	89*	-13
COc1ccc(/C=N/n2cncn2)cc1CSc1ccccn1	i	-7	i	99*	12
CC(C)NC(=O)NC(=O)COC(=O)CCCSc1nc2ccccc2s1	i	23	i	-5	1
O=C(N/C(=C/c1ccco1)C(=O)N1CCCCCC1)c1ccccc1	i	-8	i	25	1
Cc1ccc(-c2nn(-c3ccc(F)cc3)cc2C(=O)N(C)CC(=O)Nc2ccc(N3CCOCC3)cc2)cc1	i	3	i	-1	29
CCCC(=O)NC(=S)Nc1cccc(C(C)=O)c1	i	-1	i	.	-78*

Source: PubChem (several laboratories)
